# In the supplement of paper PMC6411743:
# ± gives the standard deviation of the averaged measurements. Targets with the largest changes are over-represented here; the source holds about 6,500 in all.
# Compound: Nc1ncnc2c1ncn2[C@@H]1O[C@H](COP(=O)(O)OP(=O)(O)OP(=O)(O)O)[C@@H](O)[C@H]1O [adenosine triphosphate]
# Experiment: NP40-soluble protein abundance relative to vehicle (solubility fold change) (ratio); higher = more soluble protein in presence of ATP
# Conditions: concentration: 4mM
# Outline: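 Eight concentrations, 0.1 to 10 mM, were tested on Jurkat crude lysate for 10 min at room temperature and then 3 min at 37 °C, in three independent experiments. The lysate was solubilised with 0.8% NP40 and benzonase, ultracentrifuged, and the supernatant TMT-labelled for LC-MS/MS. Each value is the fold change against the detergent-processed vehicle in its own replicate, from vsn-normalised intensities.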
# UniProt P09234, sequence (P09234 whole entry, one chain of several): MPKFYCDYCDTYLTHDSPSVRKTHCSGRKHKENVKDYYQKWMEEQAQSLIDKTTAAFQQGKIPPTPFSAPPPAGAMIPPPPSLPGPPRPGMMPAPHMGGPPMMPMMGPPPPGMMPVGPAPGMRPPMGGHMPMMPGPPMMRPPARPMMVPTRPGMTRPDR
# UniProt Q9GZN1, sequence (Q9GZN1 whole entry, one chain of several): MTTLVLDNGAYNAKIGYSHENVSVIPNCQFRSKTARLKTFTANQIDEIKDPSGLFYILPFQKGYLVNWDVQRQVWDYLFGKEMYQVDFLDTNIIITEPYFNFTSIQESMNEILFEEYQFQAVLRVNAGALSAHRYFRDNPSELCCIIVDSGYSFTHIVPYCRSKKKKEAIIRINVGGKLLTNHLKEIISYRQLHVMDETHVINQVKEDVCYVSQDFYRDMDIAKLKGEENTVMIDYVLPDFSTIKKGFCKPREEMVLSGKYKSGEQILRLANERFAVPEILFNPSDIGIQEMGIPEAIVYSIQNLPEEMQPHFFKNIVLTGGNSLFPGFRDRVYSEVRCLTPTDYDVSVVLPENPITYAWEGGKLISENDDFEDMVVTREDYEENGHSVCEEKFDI
# UniProt Q7Z478, sequence (Q7Z478 whole entry, one chain of several): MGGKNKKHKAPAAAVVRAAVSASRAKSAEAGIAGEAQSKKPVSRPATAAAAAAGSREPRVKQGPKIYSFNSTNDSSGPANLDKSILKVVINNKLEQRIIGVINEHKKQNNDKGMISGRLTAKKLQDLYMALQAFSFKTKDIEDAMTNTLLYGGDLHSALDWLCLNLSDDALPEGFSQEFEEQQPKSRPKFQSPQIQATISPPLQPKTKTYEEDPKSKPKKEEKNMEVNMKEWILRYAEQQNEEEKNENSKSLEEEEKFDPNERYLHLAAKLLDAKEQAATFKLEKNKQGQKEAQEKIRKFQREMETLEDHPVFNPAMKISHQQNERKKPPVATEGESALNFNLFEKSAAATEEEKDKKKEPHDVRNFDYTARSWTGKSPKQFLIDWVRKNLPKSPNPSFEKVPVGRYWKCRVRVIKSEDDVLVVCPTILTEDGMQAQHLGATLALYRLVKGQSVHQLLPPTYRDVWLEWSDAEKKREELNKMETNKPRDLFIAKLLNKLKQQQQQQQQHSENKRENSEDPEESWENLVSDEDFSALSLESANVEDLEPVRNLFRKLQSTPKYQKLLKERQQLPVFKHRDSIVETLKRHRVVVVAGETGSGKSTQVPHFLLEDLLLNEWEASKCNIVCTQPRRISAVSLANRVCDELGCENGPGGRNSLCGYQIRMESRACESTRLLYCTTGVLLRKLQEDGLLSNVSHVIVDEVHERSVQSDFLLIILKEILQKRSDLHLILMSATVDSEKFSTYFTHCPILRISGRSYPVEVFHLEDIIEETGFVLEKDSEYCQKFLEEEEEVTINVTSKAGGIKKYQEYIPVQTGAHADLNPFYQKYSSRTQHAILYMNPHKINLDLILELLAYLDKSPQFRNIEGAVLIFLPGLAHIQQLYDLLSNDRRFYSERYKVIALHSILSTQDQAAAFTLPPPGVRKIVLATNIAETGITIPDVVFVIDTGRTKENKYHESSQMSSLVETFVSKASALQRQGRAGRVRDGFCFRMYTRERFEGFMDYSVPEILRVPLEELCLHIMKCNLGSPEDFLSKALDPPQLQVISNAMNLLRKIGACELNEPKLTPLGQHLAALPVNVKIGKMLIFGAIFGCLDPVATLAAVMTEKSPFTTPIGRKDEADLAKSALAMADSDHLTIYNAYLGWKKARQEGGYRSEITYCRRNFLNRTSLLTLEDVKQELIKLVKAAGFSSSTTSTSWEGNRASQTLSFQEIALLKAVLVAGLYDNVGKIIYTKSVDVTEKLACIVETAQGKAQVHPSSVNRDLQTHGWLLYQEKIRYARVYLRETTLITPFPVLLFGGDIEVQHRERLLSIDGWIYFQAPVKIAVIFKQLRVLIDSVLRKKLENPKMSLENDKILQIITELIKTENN
# UniProt Q03252, sequence (Q03252 whole entry, one chain of several): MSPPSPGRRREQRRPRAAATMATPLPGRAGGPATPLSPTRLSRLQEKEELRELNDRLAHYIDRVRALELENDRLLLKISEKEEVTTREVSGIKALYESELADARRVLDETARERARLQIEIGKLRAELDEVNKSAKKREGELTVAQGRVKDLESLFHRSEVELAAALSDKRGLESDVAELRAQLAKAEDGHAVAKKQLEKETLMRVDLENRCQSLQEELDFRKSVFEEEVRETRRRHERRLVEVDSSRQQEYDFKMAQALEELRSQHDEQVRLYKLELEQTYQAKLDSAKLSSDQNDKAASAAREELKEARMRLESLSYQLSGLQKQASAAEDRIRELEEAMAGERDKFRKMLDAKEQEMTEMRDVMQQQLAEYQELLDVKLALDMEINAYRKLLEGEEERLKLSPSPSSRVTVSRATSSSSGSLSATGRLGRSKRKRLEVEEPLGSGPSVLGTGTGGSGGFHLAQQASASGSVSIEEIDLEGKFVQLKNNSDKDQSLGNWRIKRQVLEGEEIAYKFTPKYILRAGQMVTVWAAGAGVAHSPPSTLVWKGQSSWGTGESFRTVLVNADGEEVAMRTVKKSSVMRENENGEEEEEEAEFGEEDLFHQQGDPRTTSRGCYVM
# UniProt Q9NR46, sequence (Q9NR46 whole entry, one chain of several): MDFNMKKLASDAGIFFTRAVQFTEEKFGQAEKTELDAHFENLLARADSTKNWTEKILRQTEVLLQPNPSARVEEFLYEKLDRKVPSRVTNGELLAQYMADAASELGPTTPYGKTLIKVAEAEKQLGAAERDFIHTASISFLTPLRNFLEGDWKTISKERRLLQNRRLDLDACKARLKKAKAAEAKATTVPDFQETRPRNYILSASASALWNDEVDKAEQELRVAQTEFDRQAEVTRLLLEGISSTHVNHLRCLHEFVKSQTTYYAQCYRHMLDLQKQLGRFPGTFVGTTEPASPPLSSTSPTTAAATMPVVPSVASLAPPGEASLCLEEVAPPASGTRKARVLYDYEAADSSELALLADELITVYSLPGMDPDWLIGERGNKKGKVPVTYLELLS
# UniProt O75191, sequence (O75191 whole entry): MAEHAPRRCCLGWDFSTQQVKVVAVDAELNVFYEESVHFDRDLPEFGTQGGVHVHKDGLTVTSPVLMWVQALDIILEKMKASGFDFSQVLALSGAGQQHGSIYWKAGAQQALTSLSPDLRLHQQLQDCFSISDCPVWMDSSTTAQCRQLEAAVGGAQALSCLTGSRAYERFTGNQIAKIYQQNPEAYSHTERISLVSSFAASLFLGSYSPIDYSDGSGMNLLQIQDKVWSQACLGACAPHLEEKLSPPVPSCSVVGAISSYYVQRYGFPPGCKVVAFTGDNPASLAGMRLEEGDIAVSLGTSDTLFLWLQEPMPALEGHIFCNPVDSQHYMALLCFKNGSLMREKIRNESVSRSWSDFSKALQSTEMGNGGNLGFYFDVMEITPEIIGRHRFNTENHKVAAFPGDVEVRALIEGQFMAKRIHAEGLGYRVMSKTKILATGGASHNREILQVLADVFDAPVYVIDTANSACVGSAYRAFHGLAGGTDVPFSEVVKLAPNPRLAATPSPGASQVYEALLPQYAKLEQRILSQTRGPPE
# UniProt P04406, sequence (P04406 whole entry, looked up, one chain of several): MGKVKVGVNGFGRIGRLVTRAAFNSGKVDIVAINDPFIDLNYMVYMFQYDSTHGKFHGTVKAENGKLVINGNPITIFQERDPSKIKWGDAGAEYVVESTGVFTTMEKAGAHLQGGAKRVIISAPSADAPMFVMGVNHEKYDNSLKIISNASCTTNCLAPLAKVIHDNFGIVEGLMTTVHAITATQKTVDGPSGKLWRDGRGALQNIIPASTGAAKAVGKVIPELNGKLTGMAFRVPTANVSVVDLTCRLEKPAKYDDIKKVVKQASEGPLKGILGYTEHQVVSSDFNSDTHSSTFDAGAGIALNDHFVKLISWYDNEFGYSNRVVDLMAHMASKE
# UniProt Q9BZF1, sequence (Q9BZF1 whole entry, one chain of several): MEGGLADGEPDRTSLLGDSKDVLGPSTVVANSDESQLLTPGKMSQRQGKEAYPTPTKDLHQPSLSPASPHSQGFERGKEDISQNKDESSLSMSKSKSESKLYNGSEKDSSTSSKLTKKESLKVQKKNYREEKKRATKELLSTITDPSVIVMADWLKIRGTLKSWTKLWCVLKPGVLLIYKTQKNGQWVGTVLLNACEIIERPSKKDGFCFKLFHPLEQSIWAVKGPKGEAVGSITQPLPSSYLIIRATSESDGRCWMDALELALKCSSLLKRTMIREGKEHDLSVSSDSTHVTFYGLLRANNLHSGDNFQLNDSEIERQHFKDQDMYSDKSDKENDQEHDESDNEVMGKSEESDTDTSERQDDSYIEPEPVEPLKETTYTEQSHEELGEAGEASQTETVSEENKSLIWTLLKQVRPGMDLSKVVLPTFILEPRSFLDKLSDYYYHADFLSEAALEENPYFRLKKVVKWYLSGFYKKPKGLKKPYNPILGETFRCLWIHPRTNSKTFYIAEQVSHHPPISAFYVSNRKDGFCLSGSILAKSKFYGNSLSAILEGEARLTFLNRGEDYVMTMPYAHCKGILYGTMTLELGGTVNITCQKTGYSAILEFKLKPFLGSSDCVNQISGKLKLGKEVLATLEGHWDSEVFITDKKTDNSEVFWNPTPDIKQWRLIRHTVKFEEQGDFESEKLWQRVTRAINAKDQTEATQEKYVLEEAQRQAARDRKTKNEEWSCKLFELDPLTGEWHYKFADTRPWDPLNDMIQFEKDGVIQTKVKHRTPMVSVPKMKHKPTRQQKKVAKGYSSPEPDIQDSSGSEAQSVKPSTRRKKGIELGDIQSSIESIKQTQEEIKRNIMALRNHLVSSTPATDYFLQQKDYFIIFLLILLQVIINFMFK
# UniProt P04632, sequence (P04632 whole entry, one chain of several): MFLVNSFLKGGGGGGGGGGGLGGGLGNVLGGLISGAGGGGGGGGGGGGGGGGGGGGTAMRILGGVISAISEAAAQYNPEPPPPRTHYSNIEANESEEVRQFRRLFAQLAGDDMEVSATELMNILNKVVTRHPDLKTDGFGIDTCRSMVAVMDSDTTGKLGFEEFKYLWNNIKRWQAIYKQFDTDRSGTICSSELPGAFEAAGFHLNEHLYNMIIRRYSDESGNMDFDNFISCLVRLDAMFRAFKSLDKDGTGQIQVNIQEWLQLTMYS
row,Target,NP40-soluble protein abundance
1,E7EUT5|P04406 (UniProt P04406),0.9969 ± 0.0069
2,A0A087WYN9|Q7Z478 (UniProt Q7Z478),2.45 ± 0.092
3,F8W060|Q9BZF1 (UniProt Q9BZF1),0.939 ± 0.018
4,B4DT96|C9JYA1|O15504|O15504-2 (UniProt O15504),1.29 ± 0.17
5,B7ZC38|Q9NR46 (UniProt Q9NR46),0.98 ± 0.033
6,C9J0K6|P30626|P30626-2|P30626-3 (UniProt P30626),0.892 ± 0.039
7,A0A0X1KG71 (UniProt Q8WX92),0.9482 ± 0.0081
8,A0A0C4DGQ5|P04632 (UniProt P04632),0.923 ± 0.022
9,UniProt O00560|O00560-2,0.937 ± 0.04
10,HMGN4 (UniProt O00479),1.22 ± 0.47
11,A0A0A0MT22|M9MML4|P08575|P08575-2|X6R433 (UniProt P08575),0.9321 ± 0.0056
12,F8W057|Q9GZN1|Q9GZN1-2 (UniProt Q9GZN1),1.1 ± 0.065
13,A0A0B4J1Z1|C9JAB2|Q16629|Q16629-2|Q16629-3|Q16629-4 (UniProt Q16629),1.89 ± 0.28
14,B4DZG1|Q9Y483-3|Q9Y483 (UniProt Q9Y483),1.36 ± 0.057
15,E7EQI7|Q12768 (UniProt Q12768),1.05 ± 0.076
16,A8MXP9|P43243|P43243-2 (UniProt P43243),1 ± 0.026
17,J9JID7|Q03252 (UniProt Q03252),1.01 ± 0.065
18,E7EX59|E9PDR0|P05166|P05166-2|E7EUY3 (UniProt P05166),0.968 ± 0.012

row,Target,NP40-soluble protein abundance
1,G8JLQ3|P78537|P78537-2 (UniProt P78537),0.834 ± 0.1
2,A0A0B4J2C3|P13693|Q5W0H4 (UniProt P13693),0.915 ± 0.025
3,C9JKQ2|O43676 (UniProt O43676),0.867 ± 0.032
4,DNAJC13 (UniProt O75165),1.3 ± 0.043
5,E9PJI1|Q92993-3|Q92993-4|Q92993|Q92993-2 (UniProt Q92993),1.13 ± 0.17
6,A0A0G2JPT5|O75943|O75943-2 (UniProt O75943),1.62 ± 0.32
7,UniProt A7KAX9|A7KAX9-2,0.908 ± 0.0074
8,A0A0A0MTC1|A0A0A0MTR7 (UniProt Q63HN8),1.12 ± 0.083
9,A0A0D9SEU5|Q6VN20|Q6VN20-3|R4GMX8 (UniProt Q6VN20),0.979 ± 0.02
10,A0A0A0MRR7|P09234 (UniProt P09234),1.56 ± 0.062
11,B7ZBK4|Q92664 (UniProt Q92664),1 ± 0.042
12,E9PEB9|Q03001|Q03001-3 (UniProt Q03001),0.942 ± 0.081
13,E9PRY8|P29692|P29692-2|P29692-3|P29692-4 (UniProt P29692),0.894 ± 0.03
14,CPNE3 (UniProt O75131),0.954 ± 0.054
15,XYLB (UniProt O75191),0.984 ± 0.097
16,UniProt O14662-2|O14662-4|O14662-5,0.993 ± 0.044
17,J3KPP4|O95232 (UniProt O95232),2.12 ± 0.1
18,UniProt O15169|O15169-2,0.982 ± 0.19

# Same assay, conditions: concentration: 6mM
row,Target,NP40-soluble protein abundance
1,E7EUT5|P04406 (UniProt P04406),0.939 ± 0.043
2,A0A087WYN9|Q7Z478 (UniProt Q7Z478),2.57 ± 0.045
3,F8W060|Q9BZF1 (UniProt Q9BZF1),0.927 ± 0.046
4,B4DT96|C9JYA1|O15504|O15504-2 (UniProt O15504),1.43 ± 0.42
5,B7ZC38|Q9NR46 (UniProt Q9NR46),0.981 ± 0.021
6,C9J0K6|P30626|P30626-2|P30626-3 (UniProt P30626),0.911 ± 0.072
7,A0A0X1KG71 (UniProt Q8WX92),0.959 ± 0.033
8,A0A0C4DGQ5|P04632 (UniProt P04632),0.884 ± 0.039
9,UniProt O00560|O00560-2,0.896 ± 0.077
10,HMGN4 (UniProt O00479),1.67 ± 0.86
11,A0A0A0MT22|M9MML4|P08575|P08575-2|X6R433 (UniProt P08575),0.967 ± 0.014
12,F8W057|Q9GZN1|Q9GZN1-2 (UniProt Q9GZN1),1.03 ± 0.089
13,A0A0B4J1Z1|C9JAB2|Q16629|Q16629-2|Q16629-3|Q16629-4 (UniProt Q16629),2.04 ± 0.31
14,B4DZG1|Q9Y483-3|Q9Y483 (UniProt Q9Y483),1.41 ± 0.082
15,E7EQI7|Q12768 (UniProt Q12768),0.962 ± 0.11
16,A8MXP9|P43243|P43243-2 (UniProt P43243),1.05 ± 0.039
17,J9JID7|Q03252 (UniProt Q03252),1.06 ± 0.037
18,E7EX59|E9PDR0|P05166|P05166-2|E7EUY3 (UniProt P05166),0.973 ± 0.046

row,Target,NP40-soluble protein abundance
1,G8JLQ3|P78537|P78537-2 (UniProt P78537),0.861 ± 0.12
2,A0A0B4J2C3|P13693|Q5W0H4 (UniProt P13693),0.923 ± 0.05
3,C9JKQ2|O43676 (UniProt O43676),0.908 ± 0.048
4,DNAJC13 (UniProt O75165),1.35 ± 0.12
5,E9PJI1|Q92993-3|Q92993-4|Q92993|Q92993-2 (UniProt Q92993),1.1 ± 0.19
6,A0A0G2JPT5|O75943|O75943-2 (UniProt O75943),1.7 ± 0.33
7,UniProt A7KAX9|A7KAX9-2,0.907 ± 0.024
8,A0A0A0MTC1|A0A0A0MTR7 (UniProt Q63HN8),1.03 ± 0.074
9,A0A0D9SEU5|Q6VN20|Q6VN20-3|R4GMX8 (UniProt Q6VN20),0.996 ± 0.11
10,A0A0A0MRR7|P09234 (UniProt P09234),1.87 ± 0.2
11,B7ZBK4|Q92664 (UniProt Q92664),0.9904 ± 0.0034
12,E9PEB9|Q03001|Q03001-3 (UniProt Q03001),0.959 ± 0.15
13,E9PRY8|P29692|P29692-2|P29692-3|P29692-4 (UniProt P29692),0.912 ± 0.091
14,CPNE3 (UniProt O75131),0.903 ± 0.1
15,XYLB (UniProt O75191),0.965 ± 0.069
16,UniProt O14662-2|O14662-4|O14662-5,0.974 ± 0.037
17,J3KPP4|O95232 (UniProt O95232),2.32 ± 0.14
18,UniProt O15169|O15169-2,1.07 ± 0.18
